Results filed as inconclusive are left out. Active and inactive are the calls of the source. Unless noted, calls come from the whole dose curve; as a rule, active = well fitted curve in the direction sought with a large enough effect in the repeat runs; inconclusive = weak or mixed curves; inactive = no such curve, though single readings can be large; an effect the other way counts as inactive or inconclusive.
Legend:
[1] = qHTS assay to identify small molecule agonists of the estrogen receptor alpha (ER-alpha) signaling pathway in the presence of an antagonist - cell viability counter screen (AID 1259386);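 note: series mostly up to about 92 µM; cells exposed to compounds for 22 h at 37 °C before the viability read; nearly all actives have a fitted effect of over 30% in size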
Method in brief: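 Using estrogen-depleted VM7Luc4E2 cells, the 15-concentration compound series was applied together with 10.0nM ICI-182,780 and incubated 22hr at 37C/5% CO2. Cell viability was then scored by CellTiter-Fluor.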

[2] = molecular target: Progesterone receptor (Homo sapiens) (UniProt P06401); test: qHTS assay to identify small molecule agonists of the progesterone receptor (PR) signaling pathway (AID 1346784; calls by dose curve; note: nearly all actives have a fitted effect of over 30% in size)
Sequence of Progesterone receptor (Homo sapiens) (P06401 whole entry, looked up): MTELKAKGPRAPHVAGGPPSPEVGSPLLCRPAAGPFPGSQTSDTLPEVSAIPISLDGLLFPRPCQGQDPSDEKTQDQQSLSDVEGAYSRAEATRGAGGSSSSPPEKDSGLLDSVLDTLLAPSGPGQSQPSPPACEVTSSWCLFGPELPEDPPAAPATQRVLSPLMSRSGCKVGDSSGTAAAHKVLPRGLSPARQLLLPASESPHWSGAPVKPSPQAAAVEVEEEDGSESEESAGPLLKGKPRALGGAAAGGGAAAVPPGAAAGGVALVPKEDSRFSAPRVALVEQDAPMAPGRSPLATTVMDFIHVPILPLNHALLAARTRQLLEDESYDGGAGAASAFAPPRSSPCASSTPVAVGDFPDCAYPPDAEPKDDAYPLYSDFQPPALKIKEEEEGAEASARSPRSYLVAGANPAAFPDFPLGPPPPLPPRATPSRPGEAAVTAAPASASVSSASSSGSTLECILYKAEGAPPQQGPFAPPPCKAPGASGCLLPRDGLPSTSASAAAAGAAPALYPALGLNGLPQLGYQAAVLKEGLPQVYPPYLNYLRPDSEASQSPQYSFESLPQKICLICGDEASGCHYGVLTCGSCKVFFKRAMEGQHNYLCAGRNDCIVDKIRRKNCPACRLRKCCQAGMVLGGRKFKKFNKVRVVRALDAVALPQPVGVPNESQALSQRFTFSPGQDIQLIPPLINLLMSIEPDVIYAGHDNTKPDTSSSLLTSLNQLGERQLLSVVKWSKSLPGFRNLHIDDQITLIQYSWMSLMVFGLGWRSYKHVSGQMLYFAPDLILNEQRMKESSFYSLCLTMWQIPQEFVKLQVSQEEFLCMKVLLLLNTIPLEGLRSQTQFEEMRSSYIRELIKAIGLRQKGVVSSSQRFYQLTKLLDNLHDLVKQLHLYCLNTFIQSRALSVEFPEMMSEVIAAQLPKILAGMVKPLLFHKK
Method in brief: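 PR-UAS-bla HEK 293T cells (beta-lactamase reporter under UAS) in 2% charcoal-stripped FBS, dosed with 23 nL compound after 6 hr, incubated 16hr at 37C. LiveBLAzer B/G FRET substrate added, fluorescence read after 2 hours.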

[3] = molecular target: Progesterone receptor (Homo sapiens) (UniProt P06401); test: qHTS assay to identify small molecule antagonists of the progesterone receptor (PR) signaling pathway (AID 1346795; active = well fitted inhibition curve with a large enough effect in the signal ratio in the repeat runs, not every such curve was filed as active; the % refers to the signal ratio)
Method in brief: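 PR-UAS-bla HEK293T cells with beta-lactamase reporter under UAS control, in 2% charcoal-stripped FBS, treated with compounds plus 1 nM promegestone (R5020, final) for 16 hr at 37C. Read-out: FRET beta-lactamase substrate fluorescence after 2 hr at room temperature.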

[4] = qHTS assay to identify small molecule antagonists of the progesterone receptor (PR) signaling pathway - cell viability counter screen (AID 1346798); note: series mostly up to about 92 µM; nearly all actives have a fitted effect of over 50% in size
Method in brief: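 PR-UAS-bla HEK293T cells, 3,000/well in 2% charcoal-stripped FBS medium, dosed with compounds plus R5020 agonist and incubated 16 h at 37C. Viability then measured in the same wells by CellTiter-Glo luminescence after 30 min at RT.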

[5] = qHTS assay to identify small molecule agonists of the progesterone receptor (PR) signaling pathway - cell viability counter screen (AID 1346799; calls by dose curve; note: nearly all actives have a fitted effect of over 45% in size)
Method in brief: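 Counter screen in the PR-UAS-bla HEK293T wells (2% charcoal-stripped FBS, 16 h compound exposure at 37 C) after the bla read. CellTiter-Glo added, 30 min at room temperature, luminescence read as cell viability.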

[6] = qHTS assay to identify small molecule antagonists of the TGF-beta/Smad signaling pathway - cell viability counter screen (AID 1346824); note: nearly all actives have a fitted effect of over 50% in size
Method in brief: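 SBE-bla HEK 293T cells, incubated overnight, then compound plus 0.25 ng/mL TGF-beta1 (stock added) for 5 hr at 37 C. Viability was read in the same wells by CellTiter-Glo luminescence after 30 min at room temperature.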

[7] = qHTS assay to identify small molecule agonists of the TGF-beta/Smad signaling pathway - cell viability counter screen (AID 1346829); note: top concentration of the series differs between compounds; nearly all actives have a fitted effect of over 45% in size
Method in brief: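 In parallel with the Smad reporter read, viability of HEK 293T cells stably carrying SBE-bla is quantified by ATP luminescence following 5 hr compound treatment.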

[8] = Human pregnane X receptor (PXR) small molecule agonists, qHTS cell viability counter screen (AID 1346977); note: nearly all actives have a fitted effect of over 50% in size
Method in brief: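 PXR-Luc HepG2 cells (2,000/well, 5% charcoal-stripped FBS) preincubated 5 hr, then exposed to compounds 24 hr at 37 C. Viability read in the same wells by CellTiter-Fluor fluorescence, reagent added at 23 hr, 1 hr incubation.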

[9] = Caspase-3/7 induction in HepG2 cells by small molecules, qHTS assay (AID 1346978); note: nearly all actives have a fitted effect of over 15% in size
Method in brief: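 Wild-type HepG2 cells, 2,000/well, settled 5 hr at 37 C and 5% CO2, then compound-treated for 17 hr; caspase-3/7 activity read by luminescent Caspase-Glo 3/7 after 30 min at room temperature.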

[10] = Caspase-3/7 induction in CHO-K1 cells by small molecules, qHTS assay (AID 1346980); note: nearly all actives have a fitted effect of over 15% in size
Method in brief: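 Wild-type CHO-K1 cells exposed to compounds for 17hr at 37 C, 5% CO2. Caspase-3/7 activity then measured by Caspase-Glo 3/7 luminescence after 30min at room temperature.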

[11] = molecular target: Cytochrome P450 2D6 (Homo sapiens) (UniProt P10635); test: Cytochrome P450 Family 2 Subfamily D Member 6 (CYP2D6) small molecule antagonists: luciferase reporter qHTS assay (AID 1671196); note: series mostly up to about 120 µM; nearly all actives have a fitted effect of over 50% in size
Sequence of Cytochrome P450 2D6 (Homo sapiens) (P10635 whole entry, looked up): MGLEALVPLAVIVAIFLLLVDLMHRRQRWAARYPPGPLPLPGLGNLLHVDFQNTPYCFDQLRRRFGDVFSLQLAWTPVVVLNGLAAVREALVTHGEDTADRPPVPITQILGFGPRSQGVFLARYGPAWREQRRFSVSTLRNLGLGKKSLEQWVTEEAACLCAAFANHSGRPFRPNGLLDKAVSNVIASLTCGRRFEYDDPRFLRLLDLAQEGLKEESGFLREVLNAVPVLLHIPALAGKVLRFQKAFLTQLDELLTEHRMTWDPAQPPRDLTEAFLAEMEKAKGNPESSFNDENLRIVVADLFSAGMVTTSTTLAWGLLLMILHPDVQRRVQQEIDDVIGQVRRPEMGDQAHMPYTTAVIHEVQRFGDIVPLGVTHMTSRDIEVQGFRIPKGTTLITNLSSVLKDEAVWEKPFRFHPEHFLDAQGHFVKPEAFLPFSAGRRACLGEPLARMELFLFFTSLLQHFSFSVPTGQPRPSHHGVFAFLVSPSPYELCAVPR
Method in brief: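 Room-temperature luminescent CYP2D6 activity assay: compound preincubated 10 min with enzyme–substrate mix, NADPH-initiated reaction 1 h, detection reagent 20 min before reading.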

[12] = qHTS assay to identify small molecule agonists of the TGF-beta/Smad signaling pathway (AID 1346859; active = well fitted activation curve with a large enough effect in the signal ratio in the repeat runs, not every such curve was filed as active; the % refers to the signal ratio; note: series mostly up to about 77 µM)
Method in brief: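 SBE-bla HEK293T cells plated overnight, then compound exposure for 5 h at 37 C. Beta-lactamase reporter read with LiveBLAzer B/G FRET substrate after 2 h at room temperature, fluorescence at 405 nm excitation, 460/530 nm emission.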

[13] = Caspase-3/7 induction in CHO-K1 cells by small molecules, qHTS cell viability counter screen (AID 1346979); note: nearly all actives have a fitted effect of over 35% in size
Method in brief: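 Wild-type CHO-K1 cells (1,500/well) treated with compound after 5 h plating; after 16 h at 37C, viability read as CellTiter-Fluor fluorescence following 1 h reagent incubation, in the same wells as the caspase read.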

[14] = Caspase-3/7 induction in HepG2 cells by small molecules, qHTS cell viability counter screen (AID 1346981); note: series mostly up to about 92 µM; nearly all actives have a fitted effect of over 30% in size
Method in brief: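 After a 5-hr attachment period at 37 C and 5% CO2, wild-type HepG2 cells received compounds in DMSO. Sixteen hours later CellTiter-Fluor was dispensed and the fluorescent signal quantified after a further hour.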

[15] = molecular target: Thyrotropin-releasing hormone receptor (Homo sapiens) (UniProt P34981); test: qHTS assay to identify small molecule antagonists of the thyrotropin-releasing hormone receptor (TRHR) signaling pathway (AID 1346877; active = well fitted inhibition curve with a large enough effect in the repeat runs, not every such curve was filed as active; note: series mostly up to about 51 µM)
Sequence of Thyrotropin-releasing hormone receptor (Homo sapiens) (P34981 whole entry, looked up): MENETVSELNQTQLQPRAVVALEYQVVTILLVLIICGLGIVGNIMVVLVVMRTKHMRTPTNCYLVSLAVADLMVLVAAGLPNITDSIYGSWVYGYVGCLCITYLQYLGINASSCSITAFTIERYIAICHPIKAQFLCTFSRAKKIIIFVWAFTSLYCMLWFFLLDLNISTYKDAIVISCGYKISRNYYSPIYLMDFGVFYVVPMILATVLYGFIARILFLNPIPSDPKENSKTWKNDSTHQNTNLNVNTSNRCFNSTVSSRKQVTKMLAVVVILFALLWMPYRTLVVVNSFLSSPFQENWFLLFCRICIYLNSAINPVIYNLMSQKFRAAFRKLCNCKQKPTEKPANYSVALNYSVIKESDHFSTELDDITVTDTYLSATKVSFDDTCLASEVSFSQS
Method in brief: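 Calcium signal in dye-loaded TRHR/HEK293 cells; compounds added 5 min before TRH (1 nM final); fluorescence monitored 3 min at 1 s steps.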

[16] = molecular target: Thyrotropin-releasing hormone receptor (Homo sapiens) (UniProt P34981); test: qHTS assay to identify small molecule agonists of the thyrotropin-releasing hormone receptor (TRHR) signaling pathway (AID 1346891; calls by dose curve; note: series mostly up to about 58 µM)
Method in brief: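 HEK293 cells expressing TRHR plated 18 h at 37 C/5% CO2, calcium dye-loaded 2 h at 37 C, then compound added (agonist mode); kinetic calcium fluorescence read 3 min at 1 s intervals; 15 concentrations in triplicate.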

[17] = molecular target: Nuclear receptor subfamily 1 group I member 2 (Rattus norvegicus) (UniProt Q9R1A7); test: Rat pregnane X receptor (rPXR) activation by small molecules, qHTS assay (AID 1346983); details: rPXR luciferase reporter cells, One-Glo luminescence, 24 h; max activation: stronger effect = higher value; note: nearly all actives have a fitted effect of over 20% in size
Sequence of Nuclear receptor subfamily 1 group I member 2 (Rattus norvegicus) (Q9R1A7 whole entry, looked up): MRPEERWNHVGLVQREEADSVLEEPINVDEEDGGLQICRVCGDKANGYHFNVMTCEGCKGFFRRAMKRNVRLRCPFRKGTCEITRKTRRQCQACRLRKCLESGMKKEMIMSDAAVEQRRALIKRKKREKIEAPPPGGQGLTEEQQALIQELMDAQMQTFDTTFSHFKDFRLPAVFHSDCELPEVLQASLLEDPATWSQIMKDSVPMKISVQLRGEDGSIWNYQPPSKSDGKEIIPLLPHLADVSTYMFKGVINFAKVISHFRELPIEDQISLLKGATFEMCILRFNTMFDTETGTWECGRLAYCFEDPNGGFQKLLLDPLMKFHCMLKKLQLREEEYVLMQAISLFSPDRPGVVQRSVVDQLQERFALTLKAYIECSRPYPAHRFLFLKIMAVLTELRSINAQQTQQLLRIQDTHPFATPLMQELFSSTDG
Method in brief: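 Cell-based rPXR activation assay: rPXR cells, 2,000 per well, rested 5hr at 37 C, then exposed to compounds in DMSO for 24 hr at 37 C. Luciferase activity read by One-Glo luminescence after 30 min at room temperature.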

[18] = molecular target: Nuclear receptor subfamily 1 group I member 2 (Homo sapiens) (UniProt O75469); test: CYP3A4 induction through human pregnane X receptor (PXR) by small molecules, qHTS assay (AID 1346984); note: nearly all actives have a fitted effect of over 40% in size
Method in brief: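 Cells (DPX-2; HepG2 with PXR element plus CYP3A4-promoter luciferase) settled 5hr, then were treated 24hr at 37C. A 3hr, 3uM-final Luciferin-IPA step preceded luminescence measurement with One-Glo.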

[19] = molecular target: Nuclear receptor subfamily 1 group I member 2 (Homo sapiens) (UniProt O75469); test: Human pregnane X receptor (PXR) activation by small molecules, qHTS assay (AID 1346985); note: nearly all actives have a fitted effect of over 40% in size
Method in brief: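 DPX-2 cells (HepG2 co-transfected with a PXR response element and a CYP3A4-promoter luciferase construct) were seeded at 2,000 per well, rested 5 hr at 37C, then exposed to DMSO-dissolved compounds for 24 hr. Activation was read as luciferase luminescence.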
% is set by controls: 0 for no effect and ±100 for the full control effect.

O=c1[nH]c2ccc(Cl)cc2o1
inactive: Potency [1] | Potency [2] | Potency [3] | Potency [4] | Potency [5] | Potency [6] | Potency [7] | Potency [8] | Potency [9] | Potency [10] | Potency [11]

O=C1NCCN1CCO
inactive: Potency [1] | Potency [2] | Potency [3] | Potency [4] | Potency [5] | Potency [6] | Potency [7] | Potency [12] | Potency [8] | Potency [9] | Potency [13] | Potency [14] | Potency [11]

Nc1ncnc2c1ncn2[C@H]1CC[C@@H](CO)O1
inactive: Potency [1] | Potency [2] | Potency [3] | Potency [4] | Potency [5] | Potency [6] | Potency [7] | Potency [12] | outcome [15] | Potency [16] | Potency [8] | Potency [9] | Potency [10] | Potency [14] | max activation [17] 1.66% | Potency [18] | Potency [19] | Potency [11]

CCOC(=O)OC(C)OC(=O)[C@@H]1N2C(=O)[C@@H](NC(=O)[C@H](N)c3ccccc3)[C@H]2SC1(C)C (stereo partly specified)
inactive: Potency [1] | Potency [2] | Potency [3] | Potency [4] | Potency [5] | Potency [6] | Potency [7] | outcome [15] | Potency [16] | Potency [8] | Potency [9] | Potency [13] | Potency [10] | max activation [17] 0.482%
